{
  "source": "ChEMBL document CHEMBL4513216",
  "about": "“Probing the Open Global Health Chemical Diversity Library for Multistage-Active Starting Points for Next-Generation Antimalarials” (ACS Infect Dis, 2020)",
  "note": "The campaign covered roughly 69,000 compounds. About 8,600 (12%) showed an effect of 50% or more. This excerpt belongs to a sample that is enriched for strong results.",
  "data": [
    {"tested_on": "Plasmodium berghei", "test": "Screen against P. berghei liver stage (PbLuc), transformed with Luciferase, at 10uM", "assay_type": "functional, HepG2", "conditions": "tested at 10 uM", "units": {"INHIBITION": "%"}, "values": [
      {"smiles": "CCCc1nc(CN2CCCCC2Cn2cncn2)cs1", "note": "(stereo not drawn)", "INHIBITION": 30.6},
      {"smiles": "O=C([C@@H]1C[C@@H]2CCN(C3CCOCC3)C[C@H]2O1)N1CCCC1", "INHIBITION": -9.26},
      {"smiles": "Cc1ccc(C(=O)N2CCCC(c3[nH]ncc3S(C)(=O)=O)C2)s1", "note": "(stereo not drawn)", "INHIBITION": 33.7},
      {"smiles": "CNC(=O)N1C[C@H]2N(c3ncccn3)CCC[C@@]2(C(=O)NCC2CC2)C1", "INHIBITION": 17.7},
      {"smiles": "O=C(c1cc(C2CC2)on1)N1C[C@H]2CC[C@](O)(c3ccccc3F)[C@H]2C1", "INHIBITION": 53.45},
      {"smiles": "CCC(Nc1nc(C)nc2onc(C)c12)c1cccs1", "note": "(stereo not drawn)", "INHIBITION": 79.9},
      {"smiles": "O=C1CCCN1c1cccc(CNCc2nc(-c3ccco3)no2)c1", "INHIBITION": -8},
      {"smiles": "COc1ccnc(N2CCN(C(=O)Cc3ccn(C(C)C)n3)CC2)n1", "INHIBITION": -47.6},
      {"smiles": "COc1cccc(-c2noc(C3CCN(CC4CCCCC4)C3)n2)c1", "note": "(stereo not drawn)", "INHIBITION": 67.9},
      {"smiles": "CS(=O)(=O)Nc1ccc2c(c1)NC(=O)CC2c1cnn2cccnc12", "note": "(stereo not drawn)", "INHIBITION": -27.5},
      {"smiles": "Cc1ccc(N2CC[C@H]3C[C@H](C(=O)NCc4ccco4)O[C@H]3C2)nn1", "INHIBITION": 14.5},
      {"smiles": "Cc1cccc(-n2cnnc2CCCN2CCOCC2)c1", "INHIBITION": 34.4},
      {"smiles": "N#CCSCCCN1CCN(C(=O)c2ccc(Cl)cc2)CC1", "INHIBITION": 3.47},
      {"smiles": "NC(=O)NCC(=O)N1CCCC(c2nccn2CC2CCC2)C1", "note": "(stereo not drawn)", "INHIBITION": 17.5},
      {"smiles": "CCNC(=O)NC(=O)C(C)Nc1ccccc1OCCOC", "note": "(stereo not drawn)", "INHIBITION": 29.8},
      {"smiles": "COc1cccc(CNc2cc(CO)ccc2Cl)c1", "INHIBITION": 42.6},
      {"smiles": "N[C@@H](Cc1c[nH]cn1)C(=O)N1CCC(Oc2ccc(Cl)cc2)CC1", "INHIBITION": 43.9},
      {"smiles": "CCC(O)CN1CCN(C(=O)c2ccn(C)c(=O)c2)CC1", "note": "(stereo not drawn)", "INHIBITION": 13.3},
      {"smiles": "Cc1ccc(NS(=O)(=O)c2cnn(Cc3ccccc3)c2)c(C(=O)O)c1", "INHIBITION": 51.6},
      {"smiles": "CCOC(=O)c1sc(NC(=O)CN2C(=O)CCC2=O)c(C#N)c1C", "INHIBITION": 32.2},
      {"smiles": "NS(=O)(=O)CC1CCN(c2ncccc2C(F)(F)F)CC1", "INHIBITION": 20.6},
      {"smiles": "Cc1cc2c(N)nc(=O)n(CC(=O)Nc3cccc(Cl)c3)c2s1", "INHIBITION": 76.9},
      {"smiles": "COc1cc2c(cc1OC)C(=O)C(Sc1nnc(C)o1)C2", "note": "(stereo not drawn)", "INHIBITION": 27.5},
      {"smiles": "CCCS(=O)(=O)N1C[C@@H]2CN(Cc3ccoc3)CCO[C@@H]2C1", "INHIBITION": -58.9},
      {"smiles": "CCNC(=O)C(C)NC(=O)Nc1ccccc1SCC", "note": "(stereo not drawn)", "INHIBITION": 5.17},
      {"smiles": "O=C1CC[C@@H]2[C@@H](CCN2C(=O)C2CCOCC2)N1CC1CC1", "INHIBITION": 18.5},
      {"smiles": "Cc1noc(C2CN(Cc3ccc4c(c3)CCO4)C2)n1", "INHIBITION": -5.01},
      {"smiles": "OC(COCc1ccccc1)CN1CCC(Cn2cccn2)CC1", "note": "(stereo not drawn)", "INHIBITION": 43.5},
      {"smiles": "c1cncc(CN2CCc3c(nnn3CC3CC3)C2COCC2CC2)c1", "note": "(stereo not drawn)", "INHIBITION": 27.4},
      {"smiles": "C[C@@H](O)CNC(=O)CCc1nc2cccnc2[nH]1", "INHIBITION": -2.13},
      {"smiles": "Cc1nn2c(N3CCCC(C(N)=O)C3)cc(-c3ccccc3)nc2c1C", "note": "(stereo not drawn)", "INHIBITION": -32.2},
      {"smiles": "CCN1CCO[C@@H]2CN(C(=O)COC3CCCC3)C[C@@H]2C1", "INHIBITION": 0.804},
      {"smiles": "CC(=O)Nc1ccc(Oc2cc(C)nc(C3CCNCC3)c2)cc1", "INHIBITION": 19.15},
      {"smiles": "Cc1nn(C)c(Cl)c1C1CCCN1C(=O)c1ccc(C(N)=O)cn1", "note": "(stereo not drawn)", "INHIBITION": 84.3},
      {"smiles": "COCCN1C(=O)[C@]2(CC[C@@H]3CN(C(=O)NC4CCCC4)C[C@@H]32)N=C1C", "INHIBITION": 20.2},
      {"smiles": "O=c1c2sccc2nc2n1CCN(Cc1ccsc1)CC2", "INHIBITION": 5.11},
      {"smiles": "CCC(C)N(Cc1cc(C)n[nH]1)Cc1ccccc1Cl", "note": "(stereo not drawn)", "INHIBITION": 79},
      {"smiles": "COC(=O)c1ccc(S(=O)(=O)NC2CNC(=O)C2)cc1", "note": "(stereo not drawn)", "INHIBITION": 60.6},
      {"smiles": "COc1ccc2c(=O)n(CC3CC3)ccc2c1OC", "INHIBITION": 6.28},
      {"smiles": "COCCN(C)C[C@@H]1CN(C(=O)c2ccc(OC)c(F)c2)C[C@@H]1CO", "INHIBITION": 0.29},
      {"smiles": "Cc1nnc(SCCNc2cc(C3CC3)ncn2)s1", "INHIBITION": 4.52},
      {"smiles": "CCC(CC)NC(=O)c1ccc2nnc(C3CCN(S(C)(=O)=O)C3)n2c1", "note": "(stereo not drawn)", "INHIBITION": -1.26},
      {"smiles": "Cc1ccc2[nH]c(CN(C)Cc3n[nH]c4c3CCC4)nc2c1", "INHIBITION": -30.5},
      {"smiles": "Cc1cc(Oc2ccc(NC(=O)C3CC3)cc2)cc(C2CCNCC2)n1", "INHIBITION": 10.535},
      {"smiles": "O=C(NCCc1ccc(I)s1)N1CCC1", "INHIBITION": -7.31},
      {"smiles": "Cc1cnc(C(=O)NCc2ccnc(N(C)C)c2)cn1", "INHIBITION": 11.6},
      {"smiles": "CC(C)CS(=O)(=O)N1C[C@@H]2C[C@H](C(=O)N3CCOCC3)[C@H](C1)O2", "INHIBITION": 83.2},
      {"smiles": "CC(=O)N1CCCC(c2cnc(-c3c(C)nn(C)c3C)cn2)C1", "note": "(stereo not drawn)", "INHIBITION": 47.8},
      {"smiles": "CN(CC(C)(CO)CO)C(=O)Nc1cc(F)cc(Cl)c1", "INHIBITION": -35.9},
      {"smiles": "CC(=O)c1c(C)nn(CC(=O)N2Cc3cnc(C(C)(C)C)nc3C2)c1C", "INHIBITION": -10.4},
      {"smiles": "Cc1nc(Cn2c3c(ccc2=O)CC(N)CC3)cs1", "note": "(stereo not drawn)", "INHIBITION": 9.65},
      {"smiles": "CN(C)c1ccccc1CN1CCCC(N2CCCC2=O)C1", "note": "(stereo not drawn)", "INHIBITION": 51.7},
      {"smiles": "CC(C)(C)n1cc(C2=CCN(CCN3CCCCCC3)CC2)cn1", "INHIBITION": 0.734},
      {"smiles": "O=C(CC1CC1)N1CCc2ncc(Cn3cncn3)n2CC1", "INHIBITION": 57.9},
      {"smiles": "CN(CCC#N)C(=O)CN(C1CC1)C1CCc2ccccc21", "note": "(stereo not drawn)", "INHIBITION": -4.15},
      {"smiles": "COCC(=O)N1C[C@@H](c2cc(O)nc(C)n2)[C@H](c2ccccc2F)C1", "INHIBITION": 24.49},
      {"smiles": "CCOCC(=O)N1CCC2(CC1)CC(c1ccccc1)CO2", "note": "(stereo not drawn)", "INHIBITION": 38.5},
      {"smiles": "COc1ccc(CC(C)(O)CNC(=O)c2cccs2)cc1", "note": "(stereo not drawn)", "INHIBITION": -18},
      {"smiles": "CN(C)CCNC(=O)c1ccccc1NC(=O)c1cc(Cl)ccc1Cl", "INHIBITION": 44.4},
      {"smiles": "CCOCC1CN(Cc2ccccn2)Cc2nn(CC3CC3)cc21", "note": "(stereo not drawn)", "INHIBITION": -2.17},
      {"smiles": "Cc1nn(C)c2c(NC3CCCC3)nc(C3CC3)nc12", "INHIBITION": 54.2},
      {"smiles": "CC(C)c1cc(Br)ccc1NC(=O)NCC(O)CO", "note": "(stereo not drawn)", "INHIBITION": 25.4},
      {"smiles": "O=S(=O)(c1ccccc1Cl)N1CCc2nc(C3CCNCC3)ncc2C1", "INHIBITION": 75.6},
      {"smiles": "CCn1cc(CN2CCC(CNC(C)=O)CC2)cc1C#N", "INHIBITION": 24.2},
      {"smiles": "O=C(NCC1(O)CCSCC1)c1ccoc1", "INHIBITION": -2.04},
      {"smiles": "CCOCCN1CCN(CCC(=O)N2CCCCC2)CC1", "INHIBITION": 64.1},
      {"smiles": "Cc1noc([C@@H]2C[C@H]3OCC[C@H]3N(S(=O)(=O)c3ccccc3)C2)n1", "INHIBITION": -5.08},
      {"smiles": "Cc1ccccc1OCC(O)CN1CCC(c2ccn[nH]2)CC1", "note": "(stereo not drawn)", "INHIBITION": -17.6},
      {"smiles": "Fc1cccc(-c2noc3c2CN(Cc2cncn2C2CC2)CC3)c1", "INHIBITION": 33.3},
      {"smiles": "Cc1ccc(Cl)cc1NCc1nc2n(n1)CCCCC2", "INHIBITION": 25.1},
      {"smiles": "CCCC(=O)NCCc1nc(N(C)C)ncc1-c1ccncc1", "INHIBITION": 1.2},
      {"smiles": "CCc1cc(NCCCNS(C)(=O)=O)nc(-c2ccccn2)n1", "INHIBITION": 12.4},
      {"smiles": "O=C(NC1CCC1)[C@@H]1CCO[C@@H]2CCN(C3CCCC3)C[C@@H]21", "INHIBITION": 53.4}
    ]}
  ]
}
